Values joined by “and” are separate entries in the source; they are usually repeats but may differ in a detail not shown here. Equal values may be shown once. This is part of a sample that, as a whole, favours compounds with a hit. Of some 83,000 tested, about 20% had one in any assay.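 Note: values are percent growth. 100 is the growth of untreated cells, values between 100 and 0 indicate rising inhibition; between -100 and 0 indicates cell death.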 Active and inactive are the calls of the source. Rule for the calls: active = growth percent below 10; inactive = the rest.

The test system of this experiment is MDA-MB-468 breast. As to the kind of experiment: NCI-60 one-dose screen, 48 h (100 = growth as untreated, 0 = no growth, -100 = all killed). The settings on record: 10 µM unless noted.
`O=c1cc(C2NNC(=S)N2)c2ccc3ccccc3c2o1` (stereo not given): the growth was 128% (inactive). As for `Cn1cc(-c2[nH]c3cc(NC(=O)[C@H](N)C4CCCCC4)cc4c3c2C=NNC4=O)cn1`, the figure is -83.3% (active). To `N#CC(=C1SCS1)[N+](=O)[O-]` belongs -4.62% (active). As for `COc1ccc(-c2nn(-c3cccc(NC(=O)Nc4ccc(Cl)c(C(F)(F)F)c4)c3)cc2-c2ccncc2)cc1Cl`, the figure is 23.1% (inactive); as for `COc1cc(Cn2c(SCC(=O)Nc3cc(OC)c(OC)c(OC)c3)nc3ccccc3c2=O)cc(OC)c1OC`, 72.7% (inactive). For `CCCCCC1CCCCN1C(=O)OCC` (stereo not given), the growth is 150% (inactive).

As for `Cc1sc2nc(NCCc3cccs3)[nH]c(=O)c2c1C`, the growth is 82.4% (inactive). To `CCCCCCC1(C)NCCO1` (stereo not given) belongs 103% (inactive); to `CC/C(=C\c1ccc(OC)cc1)C(=O)c1ccc(OC)cc1`, 79.2% (inactive). To `CCCCCCCCCCNC(=O)CI` belongs -40.5% (active). As to `Cc1ccc(C(=O)Nc2cccc(C#Cc3cccc4[nH]nc(N)c34)c2)cc1C(F)(F)F`, the growth is 95.6% (inactive). To `COc1ccc(NC(=O)C2c3ccccc3C(=O)N(CC(C)C)C2c2cccs2)cc1` (stereo not given) belongs 82.3% (inactive); to `COc1cc2c(cc1[N+](=O)[O-])-c1ccc([N+](=O)[O-])cc1/C2=N\O`, 49.4% (inactive). As for `CCOC(=O)c1cc(C(=O)OCC)c(C)nc1C`, the figure is 109% (inactive); as for `CN(C)C(=N)N=C(N)N`, 80.6% (inactive) and 128% (inactive). On to `NC(=O)CC1(c2ccccc2)CCCCC1`, for which the growth was 104% (inactive).

As for `N#C/C(=C\c1ccc2ccccc2c1)C(=O)Nc1sc2c(c1C#N)CCC2`, the growth is 96.8% (inactive). To `COc1ccc2c(c1)C(C)Cc1c(ncnc1-n1cnc3ccccc31)N2C` (stereo not given) belongs 27.3% (inactive); to `O=C(Nc1ccc(Cl)c(Cl)c1)Nc1c(Oc2ccc(Cl)c(Cl)c2)ccc(Cl)c1S(=O)(=O)O`, -5.92% (active). To `C[n+]1cc2cc(C(N)=O)[nH]c3c(=N)c(Cl)c(N)c1c23` belongs 53.3% (inactive); to `COCCOCCOCc1n(Cc2ccc3ccccc3n2)c2ccccc2[n+]1Cc1ccc2ccccc2c1`, -50.1% (active); to `Cc1ccc([C@H]2c3[nH]c4ccccc4c3C[C@H]3C(=O)N(CCCCCCC(=O)NO)CC(=O)N23)s1`, 37.3% (inactive). As for `N/C(=N\c1nc2c(Cl)cc(Cl)cc2s1)C(Cl)(Cl)Cl`, the figure is -48.6% (active); as for `Cc1ccc(-c2nc(N3CCCNCC3)c3oc(-c4ccccc4)nc3n2)cc1`, -76.2% (active); as for `CS(=O)(=O)c1ccc(-n2nc(-c3ccc(Br)cc3)c3ccccc3c2=O)cc1`, 100% (inactive).

Turning to `CNC(=S)N/N=C/CSC/C=N/NC(=S)NC`, the growth is 66.8% (inactive). Turning to `CC(=O)Cc1nsc(NC(=O)c2cc(-c3cc(Cl)cc(Cl)c3)oc2C)n1`, the growth was 97.6% (inactive). As for `OCCNc1nc(NCCO)nc(Nc2ccc(C3=NN(c4cc(Cl)cc(Cl)c4)C(c4ccc(C(F)(F)F)cc4)C3)cc2)n1` (stereo not given), the growth was 39.7% (inactive).

Take `C=C1CC[C@H](C(C)C)[C@@H]2[C@H]1[C@H]1CC(=C)[C@@H](O)CC[C@@](C)(O)[C@@H]2O1`: the growth is 89% (inactive). As for `NC1(N)C=CC2=C(C=C1)C1(N)C3=C(C=CC(N)(N)C=C3)N2C2(N)C3=C(C=CC(N)(N)C=C3)N1C1=C2C=CC(N)(N)C=C1`, the figure is 72.3% (inactive); as for `O=Cc1ccccc1C(=O)O`, -6.83% (active); as for `COc1ccc(C(=O)NCCNc2nccc(-c3c(-c4ccc(F)cc4)nc4sccn34)n2)cc1`, 67.5% (inactive). As for `COc1ccc(/C=C2/CN(C(=O)c3ccccc3F)C/C(=C\c3ccc(OC)cc3)C2=O)cc1`, the figure is 1.01% (active). As for `O=c1c2cccc3c(Nc4ccc(Br)cn4)ccc(c32)c2nc3ccccc3n12`, the figure is -64.7% (active). Turning to `O=C(Nc1cccc([N+](=O)[O-])c1)NN1CCCCCC1`, the growth is 88.7% (inactive). As for `Cc1ccc2cccc(OC(=O)Nc3cccc(C(F)(F)F)c3)c2n1`, the figure is 75.4% (inactive); as for `COc1ccc2c(c1)C(=O)c1c-2c(OCCCN(C)C)nc2cc(Br)ccc12`, 67.5% (inactive); as for `O=C(CCc1nnc2sc(Cc3ccccc3Cl)nn12)c1nc2ncccc2[nH]1`, 95.9% (inactive).

In the case of `COc1ccc(/C(=C\c2cc(OC)c(OC)c(OC)c2)C(=O)N2CCCNCC2)cc1`, the growth is 98.1% (inactive). To `CC1c2ccccc2N(S(=O)(=O)c2ccccc2)C1C` (stereo not given) belongs 37.9% (inactive).

The record behind these values is PubChem BioAssay (NCI).
